Screening results from PubChem BioAssay.
Compounds with a hit are over-represented: about 14% of the library has one in this group of screens.
Pf growth 96h = inhibits malaria parasite growth, 96 h | P. falciparum luciferase reporter growth, 96 h | Potency, µM (series often up to 28.7 µM), without a hit: at the highest dose activity change, negative = inhibition, most hits filed as inhibitors | 6.9% of 320,000 active; further: potency means the concentration at half of the fitted maximal effect
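P. falciparum expressing integrated firefly luciferase grown in erythrocytes (2% hematocrit, 0.05% parasitemia final) with compounds for 96 hours at 37 C, 5% CO2. Growth inhibition read as loss of luminescence after adding luciferase detection reagent.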
Pf growth 48h = inhibits P. falciparum growth in the first generation, 48 h. P. falciparum luciferase growth in erythrocytes, 48 h. Potency, µM (titrated, usually from 28.7 µM), for inactives: top-dose activity change, negative = inhibition, hits mostly inhibitors. 5.9% of 310,000 active. AID 504832; further: potency means the concentration at half of the fitted maximal effect
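Parasite viability was followed by luminescence of a genomically integrated firefly luciferase. Cultures held 0.1% parasitemia at 2% hematocrit (final), incubated under 5% CO2 at 37 C.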
HCMV inh = inhibitors of human cytomegalovirus; HFF cells, HCMV-luciferase reporter, 72 h; stronger effect = lower value; activity change, negative = inhibition, % at 57.5 µM; 4.5% of 410,000 active; AID 1259415; in the data active means activity change below about -60%; inconclusive means no clear call, values can overlap the other calls; inactive means above about -39%
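Steps: HFFs plated, 16 h 37C; compounds added; HCMV-luciferase added to MOI 1 PFU/cell; 72 h 37C; OneGlo reagent, 5 min room temperature; luminescence read, normalized to controls.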
FBPA Giardia inh = Giardia lamblia aldolase inhibition. Potency, µM (doses to about 59.6 µM), inactives show at the highest dose activity, negative = inhibition, most hits filed as inhibitors. A8B2U2. AID 2451. 0.71% of 290,000 active. purified Giardia FBPA; further: potency means the concentration at half of the fitted maximal effect; nearly all actives have a fitted effect of over 55% in size
Target sequence (A8B2U2 whole entry, looked up): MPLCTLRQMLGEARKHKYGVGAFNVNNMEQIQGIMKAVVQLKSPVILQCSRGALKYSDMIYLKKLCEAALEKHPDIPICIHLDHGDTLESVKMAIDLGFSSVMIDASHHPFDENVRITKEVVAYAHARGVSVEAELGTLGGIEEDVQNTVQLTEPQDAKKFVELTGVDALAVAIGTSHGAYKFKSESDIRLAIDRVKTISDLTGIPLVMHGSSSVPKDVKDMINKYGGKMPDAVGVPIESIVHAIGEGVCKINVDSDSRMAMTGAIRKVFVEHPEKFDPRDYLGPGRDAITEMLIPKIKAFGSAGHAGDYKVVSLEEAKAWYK
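Giardia FBPA (40 nM reagent) was preincubated 10 min at RT with compound (up to 57.5 uM final), then substrate plus GAPDH/TPI/NAD/arsenate coupling system with diaphorase/resazurin was added; resorufin fluorescence (525/598 nm) was read after 20 min.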
Sm TGR inh = blocks Schistosoma mansoni thioredoxin glutathione reductase; Potency, µM (series often up to 114 µM), inactives show at the highest dose activity change, negative = inhibition, most hits filed as inhibitors; purified TGR, DTNB reduction, TNB absorbance 405 nm; 3% of 360,000 active; AID 485364; Q962Y6; further: potency means the concentration at half of the fitted maximal effect; nearly all actives have a fitted effect of over 60% in size
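First, TGR (20 nM dispensed) and NADPH were mixed with compound. Second, a 15 min room-temperature incubation followed. Third, further NADPH and then DTNB were added to start the reaction. Finally, TNB absorbance was monitored kinetically.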
An asterisk follows results filed as active; ? = inconclusive; . = no result shown; [ ] = dose if it differs, or a comment. Unless noted, the call rests on the fitted dose curve; in most records, active means well fitted curve in the direction sought with a large enough effect; inconclusive means small, poorly fitted or top-dose-only effect, or another doubt; inactive means no such curve, though single readings can be large; an effect the other way counts as inactive or inconclusive. On the % scale 0 is the no-effect control and ±100 the full control effect.

SMILES	Pf growth 96h	Pf growth 48h	HCMV inh	FBPA Giardia inh	Sm TGR inh
C=CCn1cc(C(=O)NCc2cccnc2)c(=O)c2cc(S(=O)(=O)N(CC)CC)ccc21	29%	.	-61*	0%	-5%
Cc1ccc(-n2cc(CN(C)Cc3ncc[nH]3)c(-c3cccc(C)c3)n2)cc1	0%	2.6µM*	?	-12%	2%[57.1 µM]
CC(C)(C)n1nnnc1C(c1cc2cc3c(cc2[nH]c1=O)OCCO3)N1CCSCC1 (stereo not given)	?	0%	9	2%	0%
CCCN1C2CCCC1CC(NC(=O)c1ccccc1OC)C2 (stereo not given)	0%	2%	66	-6%	-1%
CC(=O)Nc1cccc(Cn2cccn2)c1	13µM*	6%	17	-3%	-1%
COc1c(Cl)cc(-c2noc(C)c2C(=O)NCc2ccc3c(c2)OCO3)cc1Cl	195%	14%	20	2%	-5%
Cc1ccc2cc(C(c3nnnn3C3CCCC3)N3CCN(c4ccc(F)cc4)CC3)c(=O)[nH]c2c1 (stereo not given)	-7%	5.9µM*	37	?	?
Cc1nc2ccc(NC(=O)c3nn(CC(C)C)c(=O)c4ccccc34)cc2s1	-2%	4%	-62*	0%	-19%
CCC1=[N+](CC(=O)c2ccc(C)cc2)CCn2c(C)ccc21	?	3.3µM*	-63*	3%	-34%
COCCNC(=O)c1ccc(CS(=O)(=O)c2ccc(OC)cc2)o1	-14%	5%	-3	1%	-32%
COc1ccc(N2C(=O)C3CCCN3C2c2ccc(Cl)cc2)cc1 (stereo not given)	9.3µM*	.	-5	0%	4%
CC(=O)N[C@@H]1CCSC1=O	.	.	.	5%[21.7 µM]	.
CCOC(=O)C1=C(C)N(CCCCCC(=O)O)C(=O)NC1c1ccccc1OC(=O)c1cccs1 (stereo not given)	?	-1%	-16	5%	-13%
COCCn1c(SCC(=O)Nc2ccc(S(=O)(=O)N(C)C)cc2)nc2ccccc21	4.1µM*	.	7	0%	-10%
O=C(C1c2ccccc2Oc2ccccc21)N1CCN(c2ccc(Cl)cc2)CC1	2.1µM*	.	-7	-4%	-3%
Cc1oc2ncn(C)c(=O)c2c1C(=O)NCCCN1CCCCC1C (stereo not given)	.	.	8	.	-4%
CCCN(CCC)CCNC(=O)c1cc2c(=O)n(C)c3ccccc3c2n1C	?	?	11	-8%	50µM*
Cn1c(=O)c2cc(C(=O)N3CCN(c4ccc(Cl)cc4)CC3)sc2c2ccccc21	.	.	10	.	10%
Cc1nc(CN(C)c2ncnc3ccc(-c4ccc5c(c4)OCO5)cc23)cs1	.	.	-39	.	.
Cc1[nH]c(=S)[nH]c(=O)c1Cc1ccccc1	13µM*	28%	11	-24%	14%
Fc1ccc(NC(=S)N/N=C/c2ccc(F)c(F)c2)cc1	?	-16%	?	0%	-3%
O=C(c1ccc(Nc2nccc(-c3cc4ccccc4s3)n2)cc1)N1CCC(N2CCCC2)CC1	.	.	.	-10%	.
N=c1n(CCO)c2ccccc2n1CCOc1ccc(F)cc1	.	.	-5	.	-6%
CCc1c(C(=O)NC2CCCc3ccccc32)[nH]c(C)c1C(C)=O (stereo not given)	?	-20%	-83*	1%	-13%
O=C(COC(=O)C1C2CC3OC(=O)C1C3C2)Nc1cccc(Cl)c1 (stereo not given)	?	-6%	-15	10%	4%
COc1ccc(C2CC(c3ccccc3C(F)(F)F)=NN2c2ccc(S(N)(=O)=O)cc2)cc1 (stereo not given)	.	.	-1	.	.
COc1ccc(O)c(CN2CCC(n3nccc3NC(=O)C3CCCC3)CC2)c1	?	13µM*	14	.	?
O=C(NNC(=O)C1CCC1)c1ccc(Br)cc1	23%	1%	-35	.	0%
